{
  "source": "paper PMC5540273",
  "about": "(PLoS ONE, 2017);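 note: KINOMEscan kinase panel screen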",
  "data": [
    {"tested_on": "T1, YSK1", "T1 construct": "gene STK25", "conditions": "concentration: 1 μM,replicates: in singlicate; n = 1", "units": {"%Inh": "%"}, "values": [
      {"molecule": "CC(C)N1C(=O)Cc2cc(Nc3ncc(C(F)(F)F)c(NCc4cccc(S(C)(=O)=O)c4)n3)ccc21", "%Inh": 0},
      {"molecule": "CN(C)CC(O)COc1ccc(Nc2nccc(-c3cnn4nc(N5CCOCC5)ccc34)n2)cc1", "note": "(stereo not drawn) [GW767488]", "%Inh": 17},
      {"molecule": "Cl.Cl.Nc1nc(-c2ccc3c(N)n[nH]c3c2)cc(N2CCCC(NC(=O)c3ccccc3)C2)n1", "note": "(stereo not drawn) [GSK2286775]", "%Inh": 22},
      {"molecule": "Cc1cc2cn[nH]c2cc1-c1cccc2c(N)c(C(N)=O)nnc12", "%Inh": 0},
      {"molecule": "CN(C)CCOc1ccc(-c2cc(-c3c[nH]nc3-c3ccccn3)ccn2)cc1", "note": "[GW835314]", "%Inh": 0},
      {"molecule": "COc1ccc(C[C@@H](CN)NC(=O)c2cc(Br)c(-c3ccnc4[nH]ccc34)s2)cc1.Cl.Cl", "note": "[GSK1389063]", "%Inh": 100},
      {"molecule": "CNC(=O)c1ccccc1Sc1ccc2c(/C=C/c3ccccn3)n[nH]c2c1", "%Inh": 0},
      {"molecule": "CCn1c(-c2nonc2N)nc2c(C#CC(C)(C)O)nc(OCCN)cc21.Cl.Cl", "note": "[GSK902056]", "%Inh": 0},
      {"molecule": "Cc1ccc(-n2nc(C(C)(C)C)cc2NC(=O)Nc2ccc(OCCN3CCOCC3)c3ccccc23)cc1", "note": "[GW839464]", "%Inh": 0},
      {"molecule": "Nc1nc(Nc2ccccc2)cc(-c2ccc3c(N)n[nH]c3c2)n1", "note": "[GSK2225749]", "%Inh": 0},
      {"molecule": "CCN(CC)CCCCNc1ncc2cc(-c3c(Cl)cccc3Cl)c(NC(=O)NC(C)(C)C)nc2n1", "%Inh": 58},
      {"molecule": "C[C@@H]1CCN(C(=O)CC#N)C[C@@H]1N(C)c1ncnc2[nH]ccc12", "%Inh": 0},
      {"molecule": "O=C(NCCNc1ccnc(NCc2ccc(F)cc2)n1)c1cc2ccccc2s1", "note": "[GSK1379944]", "%Inh": 0},
      {"molecule": "C[C@H]1Oc2cc(cnc2N)-c2c(nn(C)c2C#N)CN(C)C(=O)c2ccc(F)cc21", "%Inh": 0},
      {"molecule": "Cl.Cl.NC[C@H](Cc1ccc(C(F)(F)F)cc1)NC(=O)c1cc(Br)c(-c2ccnc3[nH]ccc23)s1", "note": "[GSK1487252]", "%Inh": 30},
      {"molecule": "Cc1ccc2c(-c3ccncc3)c(-c3ccc(F)cc3)nn2c1.Cl", "note": "[GW461484]", "%Inh": 7},
      {"molecule": "NC(=O)c1cc(-c2ccccc2)cc2c(C3CCNCC3)c[nH]c12", "note": "[GSK301362]", "%Inh": 1},
      {"molecule": "CC(C)Nc1cc(-c2ccc3c(N)n[nH]c3c2)nc(N)n1", "note": "[GSK2221681]", "%Inh": 14},
      {"molecule": "O=C(NCCCN1CCOC1=O)c1cnc(NCc2cc(Cl)ccc2Cl)nc1NC1CCCC1", "%Inh": 0},
      {"molecule": "Cl.Cl.NC[C@H](CC1CCCCC1)NC(=O)c1cc(Br)c(-c2ccnc3[nH]ccc23)s1", "note": "[GSK1581427]", "%Inh": 0},
      {"molecule": "CCN(CC)CCOc1ccc(Nc2ncc3cc(-c4c(Cl)cccc4Cl)c(=O)n(C)c3n2)cc1", "note": "[SB-601273]", "%Inh": 37},
      {"molecule": "C[C@@H](Oc1cc(-c2cnn(C3CCNCC3)c2)cnc1N)c1c(Cl)ccc(F)c1Cl", "%Inh": 0},
      {"molecule": "C=CC(=O)Nc1cc2c(Nc3ccc(F)c(Cl)c3)ncnc2cc1OCCCN1CCOCC1", "note": "[GW781483]", "%Inh": 0},
      {"molecule": "Cl.Oc1cc(-c2nc(-c3ccccc3)[nH]c2-c2ccncc2)ccc1Cl", "note": "[SB-386023]", "%Inh": 0},
      {"molecule": "Cc1n[nH]c2ccc(-c3cc(OC[C@@H](N)Cc4ccccc4)cnc3-c3ccoc3)cc12.O=C(O)C(F)(F)F.O=C(O)C(F)(F)F", "note": "[GSK507358]", "%Inh": 22},
      {"molecule": "Cc1occc1-c1nc(N)c(OC[C@@H](N)Cc2c[nH]c3ccccc23)cc1-c1cc2c(C)n[nH]c2cn1", "note": "[GSK1660450]", "%Inh": 57},
      {"molecule": "Cc1cc(C(=O)Nc2ccc(Oc3ccc4nc(NC(=O)C5CC5)cn4n3)cc2)nn1-c1ccccc1", "%Inh": 1}
    ]},
    {"tested_on": "T2, YSK4", "T2 construct": "gene MAP3K19", "conditions": "concentration: 1 μM,replicates: in singlicate; n = 1", "units": {"%Inh": "%"}, "values": [
      {"molecule": "CC(C)N1C(=O)Cc2cc(Nc3ncc(C(F)(F)F)c(NCc4cccc(S(C)(=O)=O)c4)n3)ccc21", "%Inh": 99.8},
      {"molecule": "CN(C)CC(O)COc1ccc(Nc2nccc(-c3cnn4nc(N5CCOCC5)ccc34)n2)cc1", "note": "(stereo not drawn) [GW767488]", "%Inh": 90},
      {"molecule": "Cl.Cl.Nc1nc(-c2ccc3c(N)n[nH]c3c2)cc(N2CCCC(NC(=O)c3ccccc3)C2)n1", "note": "(stereo not drawn) [GSK2286775]", "%Inh": 36},
      {"molecule": "Cc1cc2cn[nH]c2cc1-c1cccc2c(N)c(C(N)=O)nnc12", "%Inh": 71},
      {"molecule": "CN(C)CCOc1ccc(-c2cc(-c3c[nH]nc3-c3ccccn3)ccn2)cc1", "note": "[GW835314]", "%Inh": 28},
      {"molecule": "COc1ccc(C[C@@H](CN)NC(=O)c2cc(Br)c(-c3ccnc4[nH]ccc34)s2)cc1.Cl.Cl", "note": "[GSK1389063]", "%Inh": 99.6},
      {"molecule": "CNC(=O)c1ccccc1Sc1ccc2c(/C=C/c3ccccn3)n[nH]c2c1", "%Inh": 78},
      {"molecule": "CCn1c(-c2nonc2N)nc2c(C#CC(C)(C)O)nc(OCCN)cc21.Cl.Cl", "note": "[GSK902056]", "%Inh": 99.7},
      {"molecule": "Cc1ccc(-n2nc(C(C)(C)C)cc2NC(=O)Nc2ccc(OCCN3CCOCC3)c3ccccc23)cc1", "note": "[GW839464]", "%Inh": 0},
      {"molecule": "Nc1nc(Nc2ccccc2)cc(-c2ccc3c(N)n[nH]c3c2)n1", "note": "[GSK2225749]", "%Inh": 46},
      {"molecule": "CCN(CC)CCCCNc1ncc2cc(-c3c(Cl)cccc3Cl)c(NC(=O)NC(C)(C)C)nc2n1", "%Inh": 49},
      {"molecule": "C[C@@H]1CCN(C(=O)CC#N)C[C@@H]1N(C)c1ncnc2[nH]ccc12", "%Inh": 8},
      {"molecule": "O=C(NCCNc1ccnc(NCc2ccc(F)cc2)n1)c1cc2ccccc2s1", "note": "[GSK1379944]", "%Inh": 27},
      {"molecule": "C[C@H]1Oc2cc(cnc2N)-c2c(nn(C)c2C#N)CN(C)C(=O)c2ccc(F)cc21", "%Inh": 0},
      {"molecule": "Cl.Cl.NC[C@H](Cc1ccc(C(F)(F)F)cc1)NC(=O)c1cc(Br)c(-c2ccnc3[nH]ccc23)s1", "note": "[GSK1487252]", "%Inh": 88},
      {"molecule": "Cc1ccc2c(-c3ccncc3)c(-c3ccc(F)cc3)nn2c1.Cl", "note": "[GW461484]", "%Inh": 0},
      {"molecule": "NC(=O)c1cc(-c2ccccc2)cc2c(C3CCNCC3)c[nH]c12", "note": "[GSK301362]", "%Inh": 50},
      {"molecule": "CC(C)Nc1cc(-c2ccc3c(N)n[nH]c3c2)nc(N)n1", "note": "[GSK2221681]", "%Inh": 41},
      {"molecule": "O=C(NCCCN1CCOC1=O)c1cnc(NCc2cc(Cl)ccc2Cl)nc1NC1CCCC1", "%Inh": 11},
      {"molecule": "Cl.Cl.NC[C@H](CC1CCCCC1)NC(=O)c1cc(Br)c(-c2ccnc3[nH]ccc23)s1", "note": "[GSK1581427]", "%Inh": 99.6},
      {"molecule": "CCN(CC)CCOc1ccc(Nc2ncc3cc(-c4c(Cl)cccc4Cl)c(=O)n(C)c3n2)cc1", "note": "[SB-601273]", "%Inh": 99.2},
      {"molecule": "C[C@@H](Oc1cc(-c2cnn(C3CCNCC3)c2)cnc1N)c1c(Cl)ccc(F)c1Cl", "%Inh": 72},
      {"molecule": "C=CC(=O)Nc1cc2c(Nc3ccc(F)c(Cl)c3)ncnc2cc1OCCCN1CCOCC1", "note": "[GW781483]", "%Inh": 49},
      {"molecule": "Cl.Oc1cc(-c2nc(-c3ccccc3)[nH]c2-c2ccncc2)ccc1Cl", "note": "[SB-386023]", "%Inh": 0},
      {"molecule": "Cc1n[nH]c2ccc(-c3cc(OC[C@@H](N)Cc4ccccc4)cnc3-c3ccoc3)cc12.O=C(O)C(F)(F)F.O=C(O)C(F)(F)F", "note": "[GSK507358]", "%Inh": 99.8},
      {"molecule": "Cc1occc1-c1nc(N)c(OC[C@@H](N)Cc2c[nH]c3ccccc23)cc1-c1cc2c(C)n[nH]c2cn1", "note": "[GSK1660450]", "%Inh": 99.7},
      {"molecule": "Cc1cc(C(=O)Nc2ccc(Oc3ccc4nc(NC(=O)C5CC5)cn4n3)cc2)nn1-c1ccccc1", "%Inh": 1}
    ]}
  ]
}
